The whole screen tested about 52,000 compounds, of which about 4,300 (8.3%) were called active. No stated cut-off is given here; in the data, active means survival mostly below about 52% (no sharp cut-off); inactive means mostly above about 56%. Shown is part of a subset that was picked to be rich in actives.
Test system: DeltatarO mutant
Assay: S. aureus survival, RN4220 and DeltatarO strains – OD600, teichoic acid synthesis inhibitors, primary screen (AID 463173)
Details: S. aureus RN4220 wild type/DeltatarO growth, OD600, 18 h, stronger effect = lower value, screened at 18.75 µg/mL (by protocol)

Q: `CCOC(=O)c1[nH]cnc1C(=O)Nc1ccc(F)cc1` was tested. Which survival did it give?
A: 64% (inactive)

Q: With `Cc1cc(NC(=O)c2cc(-c3ccc(Br)cc3)on2)nn1Cc1ccc(Cl)cc1` as the molecule, how does the survival read?
A: 155% (inactive)

Q: Which survival does the source give for `COc1cccc(-c2nc(SCC(=O)NC3CCCC3)c(-c3ccc(C)cc3)[nH]2)c1` here?
A: 107% (inactive)

Q: For `CCOC(=O)c1ccc(NC(=O)C2Cc3ccccc3CN2S(=O)(=O)c2ccc(Cl)cc2)cc1` (stereo not given), which survival is on record?
A: 53% (inactive)

Q: For `Cc1ccc(-c2nc(CSc3nnc(C)n4c3cc3occc34)c(C)o2)cc1`, which survival is on record?
A: 72% (inactive)

Q: Which survival does the source give for `COc1ccc(OC)c(CNC(=O)CN2N=C(c3ccc(Cl)cc3)CCC2=O)c1` here?
A: 96% (inactive)

Q: Which survival does the source give for `Cc1ccc(-c2nn(-c3ccccc3)c3c2cnc2ccccc23)cc1C` here?
A: 68% (inactive)

Q: Which survival does the source give for `Cc1ccc(Nc2c(-c3ccsc3)nc3c(C)cccn23)cc1` here?
A: 20% (active)

Q: How did the survival turn out when `CCOC(=O)c1[nH]c(Cc2[nH]c(C(=O)OCC)c(C)c2CC(=O)OC)c(CCC(=O)OC)c1C` was run?
A: 70% (inactive)

Q: For `N#CC1=C(N)OC2=C(C(=O)CCC2)C1c1ccccc1C(F)(F)F` (stereo not given), which survival is on record?
A: 78% (inactive)

Q: For `O=C(NC1CCCCC1)c1ccc(Cn2c(SCc3ccccc3)nc3cccnc32)cc1`, which survival is on record?
A: 83% (inactive)

Q: `COc1ccc(N2CCN(CCCNC(=O)C3COc4ccccc4C3)CC2)cc1` (stereo not given) was tested. Which survival did it give?
A: 131% (inactive)

Q: With `COc1ccc(-c2nn3c(=O)cc(CN4CCN(C(=O)Nc5cc(C)ccc5C)CC4)nc3s2)cc1` as the molecule, how does the survival read?
A: 99% (inactive)

Q: With `Fc1ccc([C@@H]2Nc3ccccc3[C@@H]3C=CC[C@@H]32)cc1` as the molecule, how does the survival read?
A: 56% (inactive)

Q: How did the survival turn out when `CN(C(=O)c1cc(-c2ccccc2O)on1)c1ccccc1` was run?
A: 40% (active)

Q: `COc1ccc(Cn2ccc3nc(C)c(C(=O)N4CCN(c5ccccc5)CC4)cc3c2=O)cc1` was tested. Which survival did it give?
A: 85% (inactive)

Q: Which survival does the source give for `CCN(CC)CCCNC(=O)CCc1c(C)nc2c(c1C)c(=O)n(C)c(=O)n2C` here?
A: 96% (inactive)

Q: How did the survival turn out when `CCOC(=O)c1nnn(C(CC)C(=O)Nc2c(C)cccc2C)c1C(=O)OCC` (stereo not given) was run?
A: 100% (inactive)

Q: `Cc1ccc(-c2cc3nc(-c4ccccc4)cc(C(F)(F)F)n3n2)cc1` was tested. Which survival did it give?
A: 69% (inactive)

Q: How did the survival turn out when `CC(C)C(=O)Nc1nnc(S(=O)(=O)N2CCc3ccccc32)s1` was run?
A: 78% (inactive)

Q: With `CC(C)CSc1ccccc1NC(=O)c1sc2nc(-c3ccncc3)ccc2c1N` as the molecule, how does the survival read?
A: 46% (active)

Q: `Cc1noc(-c2ccc(-c3noc(-c4ccccc4)n3)cc2)n1` was tested. Which survival did it give?
A: -4% (active)

Q: With `O=C(Nc1ccc(Cl)cc1)c1ccc2oc(=O)n(Cc3ccccc3)c2c1` as the molecule, how does the survival read?
A: 67% (inactive)

Q: With `COc1ccc(N2CC(NC(=O)Cc3cccs3)CC2=O)cc1OC` (stereo not given) as the molecule, how does the survival read?
A: 94% (inactive)

Q: For `Cn1c(=O)c2c(nc(N3CCOCC3)n2Cc2ccc(Br)cc2)n(C)c1=O`, which survival is on record?
A: 43% (active)

Q: How did the survival turn out when `Cc1nn(-c2cc(N3CCOCC3)ccc2N)c(=O)c2ccccc12` was run?
A: 76% (inactive)

Q: With `COc1cc(Cl)c(NS(=O)(=O)c2ccc3[nH]c(=O)ccc3c2)c(OC)c1` as the molecule, how does the survival read?
A: 102% (inactive)

Q: With `Cc1cccc(-c2noc(-c3cccnc3NCc3ccco3)n2)c1` as the molecule, how does the survival read?
A: 44% (active)

Q: For `COc1ccc2c(c1)c1c(c(=O)n(Cc3ccccc3)c(=O)n1Cc1ccccc1)n2C`, which survival is on record?
A: -1% (active)

Q: `Cn1c(=S)[nH]c2c(c1=O)C1(CCCC1)Cc1ccccc1-2` was tested. Which survival did it give?
A: 80% (inactive)

Q: How did the survival turn out when `O=C(c1cccc(C(F)(F)F)c1)C1CCN(C(=O)N2CCOCC2)CC1` was run?
A: 103% (inactive)

Q: `COc1ccc(Cl)cc1NC(=O)CSc1nc2c([nH]c3ccccc32)c(=O)n1-c1ccccc1` was tested. Which survival did it give?
A: 81% (inactive)

Q: With `COc1ccc2c(c1)c1c(c(=O)n(-c3ccccc3C)c(=O)n1Cc1cccc(C(F)(F)F)c1)n2C` as the molecule, how does the survival read?
A: 94% (inactive)

Q: How did the survival turn out when `COc1cc2nc(SCc3cccc(Cl)c3)n3nc(CCn4nc(C)cc4C)nc3c2cc1OC` was run?
A: 79% (inactive)

Q: How did the survival turn out when `CCCOc1ccc(CN2C(=O)C(=O)c3cccc(C)c32)cc1` was run?
A: 39% (active)

Q: Which survival does the source give for `CCOC(=O)C1CCN(c2ncnc3c2nnn3C)CC1` here?
A: 37% (active)

Q: For `COc1ccc(CNC(=O)CCCn2c(=O)c3cccn3c3ccc(F)cc32)cc1OC`, which survival is on record?
A: 53% (inactive)

Q: Which survival does the source give for `Cc1ccc(N2CCN(C(=O)C3CCN(S(=O)(=O)c4ccc5c(c4)oc(=O)n5C)CC3)CC2C)cc1` (stereo not given) here?
A: 109% (inactive)

Q: For `Cc1[nH]c2ccccc2c1SCCNC(=O)c1ccc(F)cc1`, which survival is on record?
A: 59% (inactive)

Q: With `COc1cc2c(cc1OC)C1=C(C#N)CN(C3CCCCC3)CN1CC2` as the molecule, how does the survival read?
A: 83% (inactive)

Q: With `COc1ccc2sc(C)[n+](CCO)c2c1` as the molecule, how does the survival read?
A: 81% (inactive)

Q: `CCC(=O)N1CCc2cc(Br)cc(S(=O)(=O)CCC(=O)NCc3ccc(Cl)cc3)c21` was tested. Which survival did it give?
A: 78% (inactive)

Q: `CC(C)NC(=O)C1CC(=O)N(c2ccc(Oc3ccccc3)cc2)C1` (stereo not given) was tested. Which survival did it give?
A: 87% (inactive)

Q: For `COc1cccc(C(=O)CC2(O)C(=O)N(Cc3ccccc3)c3ccccc32)c1` (stereo not given), which survival is on record?
A: 175% (inactive)

Q: How did the survival turn out when `CCOC(=O)C1=C(C)NC(=O)NC1C1CC=CCC1` (stereo not given) was run?
A: 111% (inactive)

Q: Which survival does the source give for `CCCOc1cccc(C2c3c(-c4ccccc4O)n[nH]c3C(=O)N2Cc2ccco2)c1` (stereo not given) here?
A: 2% (active)

Q: With `Cc1cc2[nH]c(=O)c(=O)[nH]c2cc1S(=O)(=O)Nc1ccc(OC(F)(F)F)cc1` as the molecule, how does the survival read?
A: 67% (inactive)

Q: With `COc1ccc(OCc2ccc(-c3nc(C#N)c(N4CCN(c5ccccc5)CC4)o3)o2)cc1` as the molecule, how does the survival read?
A: 77% (inactive)

Q: Which survival does the source give for `CCC1CN(C(=O)N2CCC(C(=O)N3CCN(c4cccc(C)c4C)CC3)CC2)c2ccccc2O1` (stereo not given) here?
A: 62% (inactive)

Q: With `CCOc1ccccc1CNC(=O)Cn1nc(C)c2nn(-c3ccc(Cl)cc3)c(C)c2c1=O` as the molecule, how does the survival read?
A: 101% (inactive)

Q: `COC(=O)c1cccc(CN2C(=O)SC(Nc3ccc(Br)cc3)C2=O)c1` (stereo not given) was tested. Which survival did it give?
A: 23% (active)

Q: `CCOC(=O)Cc1cc(=O)[nH]c(/N=C(\N)Nc2ccc3ccccc3c2)n1` was tested. Which survival did it give?
A: 98% (inactive)

Q: `O=C(NCCS(=O)(=O)N1CCN(c2ccc(F)cc2)CC1)c1cc(=O)c2ccccc2o1` was tested. Which survival did it give?
A: 94% (inactive)

Q: With `CCC(=O)N1c2ccccc2CC1C(=O)NCCN1CCN(c2cccc(C)c2C)CC1` (stereo not given) as the molecule, how does the survival read?
A: 77% (inactive)

Q: `Clc1ccc(-c2nnn3c2nc(NC2CCCCC2)c2ccccc23)cc1` was tested. Which survival did it give?
A: 17% (active)

Q: With `Cc1ccccc1-c1noc(-c2ccccc2OCC(=O)Nc2ccccc2[N+](=O)[O-])n1` as the molecule, how does the survival read?
A: 45% (inactive)

Q: Which survival does the source give for `CCOC(=O)c1ccc(Nc2c(-c3cccc(O)c3)nc3nc[nH]n23)cc1` here?
A: 46% (active)

Q: With `Cc1ccc2c(c1)N(C(=O)NCc1ccccc1)CCO2` as the molecule, how does the survival read?
A: 79% (inactive)

Q: For `O=C(NCCc1ccccc1)c1ccc2c(c1)N(Cc1ccc(Cl)cc1)C(=O)CS2`, which survival is on record?
A: 144% (inactive)

Q: Which survival does the source give for `COc1cc(NC(=O)c2cc3cc4ccc(C)cc4nc3o2)cc(OC)c1OC` here?
A: 89% (inactive)

Q: How did the survival turn out when `O=S(=O)(Nc1ccc(Cl)cc1)c1ccc(NS(=O)(=O)c2ccc3c(c2)OCCO3)cc1` was run?
A: 38% (active)

Q: Which survival does the source give for `Cc1ccc2c(c1)CC(C)N2S(=O)(=O)c1nnc(NC(=O)C(C)C)s1` (stereo not given) here?
A: 58% (inactive)

Q: `Cc1ccc(Cl)cc1NC(=O)CCC(=O)N1CC(C)Sc2ccccc21` (stereo not given) was tested. Which survival did it give?
A: 44% (active)

Q: `COc1cc(CN(C(=O)c2ccc(Cl)cc2)C2CCS(=O)(=O)C2)cc(OC)c1OC` (stereo not given) was tested. Which survival did it give?
A: 69% (inactive)

Q: With `Cc1ccc(SCC(=O)Nc2ccc3oc(-c4ccccc4C)nc3c2)cc1` as the molecule, how does the survival read?
A: 50% (inactive)

Q: For `COc1ccccc1Nc1nc(-c2ccccc2Cl)c2cc(Br)ccc2n1`, which survival is on record?
A: 125% (inactive)

Q: Which survival does the source give for `COc1ccc(S(=O)(=O)c2c(SC)nn(CC(=O)Nc3ccc(C)c(Cl)c3)c2N)cc1` here?
A: 83% (inactive)

Q: Which survival does the source give for `CCOc1ccc(-c2nonc2NC(=O)c2ccco2)cc1` here?
A: 79% (inactive)

Q: `NCc1nc2cccnc2n1Cc1ccccc1Cl` was tested. Which survival did it give?
A: 81% (inactive)

Q: Which survival does the source give for `CCN(c1ccc(Cl)cc1)S(=O)(=O)c1nnc(NC(=O)c2ccccc2C)s1` here?
A: 8% (active)

Q: For `CCOc1ccc(NC(=O)CSc2nnnn2C2CCCC2)cc1`, which survival is on record?
A: 68% (inactive)

Q: For `COC(=O)C1(C(C)C)NC(c2ccccc2OC)C2C(=O)N(C)C(=O)C21` (stereo not given), which survival is on record?
A: 84% (inactive)

Q: `Cc1c(C(=O)NCCN(C)C)sc2nc3n(c(=O)c12)CCC3` was tested. Which survival did it give?
A: 87% (inactive)

Q: How did the survival turn out when `CC(=O)c1cccc(NC(=O)c2sc3nc4c(cc3c2N)CCCC4)c1` was run?
A: 60% (inactive)

Q: `Cc1nc(-c2ccccc2)sc1-c1ccc(SCC(=O)NCc2ccc(F)cc2)nn1` was tested. Which survival did it give?
A: 53% (inactive)

Q: How did the survival turn out when `COc1ccc(CCC(=O)NC2CC(=O)N(c3ccccc3)C2)cc1` (stereo not given) was run?
A: 126% (inactive)

Q: With `CC(C)Cn1cc(NC(=O)NCc2ccccc2)c2ccccc2c1=O` as the molecule, how does the survival read?
A: 74% (inactive)

Q: `CC(C)NC(=O)C1CC(c2ccc(Cl)cc2)=NO1` (stereo not given) was tested. Which survival did it give?
A: 84% (inactive)

Q: `Cc1cc2c(cc1S(=O)(=O)N(C)CC(=O)Nc1cccc(C#N)c1)OCC(=O)N2` was tested. Which survival did it give?
A: -2% (active)

Q: For `CCN1CCN(c2cc(C)c3cc(NC(=O)c4ccc(OC)c(OC)c4)ccc3n2)CC1`, which survival is on record?
A: 44% (active)

Q: For `O=C(Nc1ccccc1Cl)c1cc2c(-c3ccccc3)nn(-c3ccccc3)c2s1`, which survival is on record?
A: 56% (inactive)

Q: Which survival does the source give for `Cc1ccc(C2C=C(c3ccc(Cl)cc3)Nc3nc(NC(=O)c4ccco4)nn32)cc1` (stereo not given) here?
A: 67% (inactive)

Q: `Fc1ccc2[nH]c(-c3cccs3)cc2c1` was tested. Which survival did it give?
A: 54% (inactive)

Q: With `CC(CNC(=O)CCCn1c(=O)c2cccn2c2ccc(F)cc21)c1ccccc1` (stereo not given) as the molecule, how does the survival read?
A: 35% (active)

Q: Which survival does the source give for `COc1ccc(C2C(=O)N(C3CCCCCC3)CC(=O)N2Cc2ccc(C)cc2)cc1` (stereo not given) here?
A: 60% (inactive)

Q: For `Cc1cc(NC(=O)c2cccn2-c2nnc(N3CCCCC3)s2)ccc1Br`, which survival is on record?
A: 117% (inactive)

Q: How did the survival turn out when `CCOC(=O)c1sc2ccccc2c1S(=O)(=O)NCc1ccc(F)cc1` was run?
A: 94% (inactive)

Q: How did the survival turn out when `O=C(OC1CSc2nc3ccccc3n2C1)c1ccccc1Cl` (stereo not given) was run?
A: 95% (inactive)

Q: `COc1ccc(NC(=O)Cn2cc(C(=O)C3CC3)c3ccccc32)cc1` was tested. Which survival did it give?
A: 88% (inactive)

Q: How did the survival turn out when `CCC1CN(C(=O)NCc2ccc(F)cc2)c2cc(Cl)ccc2O1` (stereo not given) was run?
A: 39% (active)

Q: With `CCOC(=O)c1c(C)oc2nc(C)nc(NCC3CCN(Cc4cccc(Cl)c4)CC3)c12` as the molecule, how does the survival read?
A: 62% (inactive)

Q: Which survival does the source give for `Cc1ccc(NC(=O)CSc2nc3ccccc3c(=O)n2CCC(=O)NC2CCCCC2)cc1C` here?
A: 86% (inactive)

Q: `CCCc1cc(=O)oc2cc(C)c3c(-c4ccccc4)c(C)oc3c12` was tested. Which survival did it give?
A: -10% (active)

Q: Which survival does the source give for `COc1ccc(CCNC(=O)CSc2ncc3c(n2)-c2cc(Cl)ccc2N(Cc2ccccc2)S3(=O)=O)cc1OC` here?
A: 87% (inactive)

Q: For `CCS(=O)(=O)NCCc1csc2nc(-c3ccc(C)cc3)nn12`, which survival is on record?
A: 83% (inactive)

Source: PubChem BioAssay AID463173 (ICCB-Longwood Screening Facility, Harvard Medical School, 2010)
